Bioassay records deposited in PubChem BioAssay by several laboratories.
CF NFkB block = inhibitors of cystic fibrosis induced NF-kB; KKLEB NF-kB-GFP reporter, PAF-induced, GFP fluorescence overnight; inhibition, % at 5 µM; 0.86% of 360,000 active;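 active = at least 50% inhibition at 5 µM, scaled per plate between neutral and stimulator controls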;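 also: PAF is a Pseudomonas aeruginosa culture filtrate used as stimulus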
KKLEB tox = reduces viability of KKLEB cystic fibrosis airway cells; 0.36% of 360,000 active; KKLEB CF airway cells viability, ATPlite luminescence, overnight; hits give low values; cells stimulated with P. aeruginosa culture filtrate; AID 602141; activity change (cytotoxicity), % at 5 µM;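 active = corrected activity change at or below -50% at 5 µM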
LGR2 inh = inhibitors of bursicon-induced Drosophila LGR2 receptor cAMP signaling | HEK293 LGR2, CRE-luciferase, bursicon-stimulated, 4 h | inhibition, % at 9.99 µM | 0.35% of 380,000 active;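 active = drop in luminescence signal, shown as inhibition above about 50% in the replicate tests, limit read from the data, passing the limit was not always enough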;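 also: agonist challenge used bursicon conditioned medium at about half maximal strength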
Peg3 prom inh = reduces Peg3 promoter-driven luciferase expression in HeLa; HeLa PEG-Prom luciferase reporter, luminescence, overnight; inhibition, % at 20 µM; 1.7% of 360,000 active;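 active = inhibition of at least 50% at 20 µM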
HSP90 inh = blocks HSP90-mediated luciferase refolding in reticulocyte lysate; Rabbit reticulocyte lysate, luciferase refolding luminescence, 3 h; inhibition, % at 5.6 µM; 0.91% of 290,000 active; AID 1789;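 active = inhibition above the screen-wide mean plus 3 SD, computed separately per campaign, cut at about 16% in these data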;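 also: inhibitors lower the luminescence because luciferase stays unfolded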
Mdm2 MdmX PPI = disrupts the human Mdm2-MdmX interaction | SaOS-2 split-luciferase Mdm2/MdmX complementation, luminescence | inhibition, % at 8 µM | AID 485346 | 3% of 330,000 active;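 active = inhibition of at least 50% at 8 µM in the primary screen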
HSP90 inh confirm = HSP90 inhibition, confirmation assay. shares compounds with HSP90 inh. rabbit reticulocyte lysate, luciferase refolding luminescence, 3 h. inhibition, % at 5.9 µM. 64% of 2,300 active; in the data active = inhibition above about 18%
FLuc counter = counter-screen for HSP90 inhibitors: inhibitors of firefly luciferase. 48% of 2,300 active. purified native firefly luciferase, luminescence. inhibition, % at 5.9 µM. shares compounds with HSP90 inh;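 active = inhibition above the mean inhibition of all tested sample wells plus 3 SD, cut at about 10% in these data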
Hits are given with their value; i = inactive; nt = no result given. An excerpt weighted towards active compounds, which were near 3.6% of everything screened.

SMILES	CF NFkB block	KKLEB tox	LGR2 inh	Peg3 prom inh	HSP90 inh	Mdm2 MdmX PPI	others
Cc1ccc(C2/C(=C(/O)c3cnn(-c4ccccc4)c3C)C(=O)C(=O)N2CCN2CCOCC2)o1 (configuration not stated)	i	i	nt	i	21	i	HSP90 inh confirm=i;FLuc counter=i
Cc1nc(SCC(=O)N2CCOCC2)c2c(C)c(C)sc2n1	i	i	i	i	i	i
O=C(C1CC1)N1CC[C@@H]2[C@@H](CO)Nc3ccc(-c4cccc(F)c4)cc3[C@@H]21	nt	nt	i	nt	nt	nt
Cc1cc(C)c(O)c(C(=O)CC2CC(=O)NC(=O)C2)c1	nt	nt	65	nt	nt	nt
Cn1cccc1/C=C1\CCc2ccccc2C1=O	i	i	60	i	39	i	HSP90 inh confirm=64;FLuc counter=67
CCc1ccc(S(=O)(=O)/N=C2\C=C(Nc3cccc(C(=O)O)c3)C(=O)c3ccccc32)cc1	96	i	i	i	69	i	HSP90 inh confirm=82;FLuc counter=i
Cc1ccc(S(=O)(=O)N[C@H]2CC[C@H](CCn3cc(-c4cccc(F)c4)nn3)O[C@H]2CO)cc1	nt	nt	i	nt	nt	nt
CCCNC(=O)N1[C@H](CO)[C@H](c2ccccc2)[C@H]1CNC(=O)c1ccc(F)cc1	nt	nt	i	nt	nt	nt
C[C@@H]1CCCCO[C@H](CN(C)S(=O)(=O)c2cn(C)cn2)[C@H](C)CN([C@H](C)CO)C(=O)c2cc(NC(=O)CCCN(C)C)ccc2O1	nt	nt	i	nt	nt	nt
CCOc1ccc(OCc2ccc(C(=O)N3CCCC3)o2)cc1	i	i	i	i	30	i	HSP90 inh confirm=19;FLuc counter=i
CN1C(=O)c2cc(NC(=O)C3CC3)ccc2OC[C@@H]2O[C@H](CC(=O)NCCc3ccncc3)CC[C@@H]21	nt	nt	i	nt	nt	nt
Cc1cc(NC(=O)c2ccc3c(c2)OCCO3)no1	i	i	nt	i	27	i	HSP90 inh confirm=58;FLuc counter=49
CCC(C)c1ccc(OCc2ccc(C(=O)O)o2)cc1 (configuration not stated)	i	i	i	i	94	i	HSP90 inh confirm=92;FLuc counter=82
CCS(=O)(=O)Nc1ccc2c(c1)C(=O)N(C)C[C@@H](OC)[C@H](C)CN(CCC(F)(F)F)[C@H](C)CO2	nt	nt	i	nt	nt	nt
CCC(=O)Nc1ccc2oc(-c3cccc(C)c3)nc2c1	i	i	nt	i	24.1	i	HSP90 inh confirm=40.2;FLuc counter=34.8
CN1N=C2c3ccccc3CCCC2C1c1ccc(F)cc1 (configuration not stated)	i	i	i	i	17.6	i	HSP90 inh confirm=i;FLuc counter=i
COc1ccc(N2CCN(/C(=N\S(=O)(=O)c3ccccc3)Nc3nc(C)cc(C)n3)CC2)cc1	i	i	nt	i	39	i	HSP90 inh confirm=i;FLuc counter=i
COc1ccc(S(=O)(=O)Nc2cccc3c2O[C@H](CN(C)Cc2ccc(C(=O)O)cc2)[C@H](C)CN([C@H](C)CO)C3=O)cc1	nt	nt	i	nt	nt	nt
Cc1ccc2nc(Cl)c(/C=N/Nc3ccc(C(=O)O)cc3)cc2c1	i	i	i	i	29	i	HSP90 inh confirm=18;FLuc counter=i
COc1ccc2[nH]c3c(c2c1)CCN1C(=O)C(CC(=O)NC(C)(C)C)C[C@H](C(=O)N2CCCCC2)[C@@]31CCc1ccccc1 (some centres not stated)	i	i	i	i	nt	i
CCOc1ccc(Nc2nc(-c3sc(N)nc3C)cs2)cc1	i	i	i	i	20	i	HSP90 inh confirm=i;FLuc counter=i
CCOC(=O)c1ccc(COc2ccc(C(C)C)cc2)o1	i	i	i	i	33	i	HSP90 inh confirm=71;FLuc counter=i
N#C[C@H]1[C@H](c2ccccc2C2=CCCCC2)[C@H](CO)N1C(=O)NC1CCCCC1	nt	nt	i	nt	nt	nt
Cc1noc(C)c1S(=O)(=O)Nc1ccc2c(c1)C(=O)N([C@H](C)CO)C[C@@H](C)[C@@H](CN(C)Cc1ccncc1)O2	nt	nt	i	nt	nt	nt
COCC#Cc1ccc2c(c1)O[C@H](CN(C)Cc1ccccc1)[C@@H](C)CN([C@@H](C)CO)S2(=O)=O	nt	nt	i	nt	nt	nt
CNC(=O)C[C@H]1CC[C@H]2[C@@H](COC[C@H](O)CN2Cc2ccccc2F)O1	nt	nt	i	nt	nt	nt
O=C(CSc1nc2ccccc2c(=O)n1NC(=O)c1ccccc1)c1ccccc1	i	i	nt	i	36	i	HSP90 inh confirm=i;FLuc counter=i
CCOc1ccc(OCc2ccc(C(=O)N3N=C(C(F)F)CC3(O)C(F)F)o2)cc1 (configuration not stated)	i	i	i	i	28	i	HSP90 inh confirm=i;FLuc counter=i
